Test results taken from PubChem BioAssay (EPA / NIEHS).
Several values for one entry are separate records, joined by “and”; a condition that tells them apart may be missing. Identical values can stand only once. Inconclusive results are not listed. More than one record can exist for a structure, and the calls need not agree. Activity calls are given as the source filed them. Rule for the calls, unless noted: active = hit-call score of the fitted dose curve at least 0.9, where 1 is the maximum; inactive = score below 0.9.

Experiments:
[1] = ATG_TCF_b_cat_CIS: Attagene CIS-FACTORIAL HepG2 Assay for human T-Cell-Factor with beta-catenin (TCF/b-cat) (AID 2282965); settings: HepG2 TCF/beta-catenin cis-reporter transcription, actives raise or lower the signal
Method in brief: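 HepG2 cells transiently transfected with multiple cis-promoter-regulated reporter transcription units, so endogenous transcription factor activity is measured. Reporter mRNA read 24 hours after dosing by RT-PCR, fluorescent labelling and capillary electrophoresis; bidirectional fitting against DMSO.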

[2] = ATG_TAL_CIS: Attagene CIS-FACTORIAL HepG2 Assay for human TAL Basal Promoter (AID 2282966); settings: HepG2 Attagene cis-factorial TAL promoter reporter; actives raise or lower the signal;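 note: background control endpoint measuring basal TAL promoter reporter mRNA not a specific factor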
Method in brief: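 HepG2 cells transiently transfected with multiplexed cis-promoter reporter units, dosed 24 h. Reporter mRNA quantified by RT-PCR, 6-FAM labelling, HpaI digestion and capillary electrophoresis; TAL basal promoter serves as background control, fitted bidirectionally versus DMSO.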

[3] = ATG_TGFb_CIS: Attagene CIS-FACTORIAL HepG2 Assay for human Transforming Growth Factor (TGF) (AID 2282967); settings: HepG2 Attagene CIS TGFb reporter, mRNA transcription; actives raise or lower the signal
Method in brief: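 Endogenous TGFB1-linked transcription factor activity read as reporter mRNA via RT-PCR and capillary electrophoresis, 24 h after dosing transiently transfected HepG2 cells. Gain or loss of signal fitted relative to DMSO.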

[4] = biological target: Estrogen receptor (Homo sapiens) (UniProt P03372); assay: ATG_ERa_TRANS: Attagene TRANS-FACTORIAL HepG2 Assay for human Estrogen Receptor alpha (ERa) (AID 2282970; active = hit-call score of the fitted dose curve at least 0.9, where 1 is the maximum); settings: HepG2 Attagene TRANS ERa GAL4 reporter, mRNA
Chain of Estrogen receptor (Homo sapiens) (P03372 whole entry, looked up, the tested form may be a part): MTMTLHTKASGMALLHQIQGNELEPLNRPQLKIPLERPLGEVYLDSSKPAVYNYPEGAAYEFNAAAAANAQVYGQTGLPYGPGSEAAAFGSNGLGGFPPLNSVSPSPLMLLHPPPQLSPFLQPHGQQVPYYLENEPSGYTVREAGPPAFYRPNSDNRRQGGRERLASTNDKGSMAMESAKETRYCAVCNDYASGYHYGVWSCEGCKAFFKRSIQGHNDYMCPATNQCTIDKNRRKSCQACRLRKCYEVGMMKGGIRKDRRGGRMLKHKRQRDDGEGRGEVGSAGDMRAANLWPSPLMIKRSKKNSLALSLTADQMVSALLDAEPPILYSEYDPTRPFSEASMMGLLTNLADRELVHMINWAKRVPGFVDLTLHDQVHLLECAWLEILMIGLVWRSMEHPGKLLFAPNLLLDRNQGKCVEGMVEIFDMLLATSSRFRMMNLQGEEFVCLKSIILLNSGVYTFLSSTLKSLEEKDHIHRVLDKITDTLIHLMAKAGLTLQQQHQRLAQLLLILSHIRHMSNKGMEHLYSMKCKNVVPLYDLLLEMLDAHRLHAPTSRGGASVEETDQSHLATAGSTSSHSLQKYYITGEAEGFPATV
Method in brief: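 HepG2 cells transiently transfected with multiplexed GAL4-UAS reporter units read out chimeric NR-Gal4 activity. After 24 h compound exposure, reporter mRNA was quantified by RT-PCR, 6-FAM labeling, HpaI digestion and capillary electrophoresis, relative to DMSO.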

[5] = biological target: X-box-binding protein 1 (Homo sapiens) (UniProt P17861); assay: ATG_Xbp1_CIS: Attagene CIS-FACTORIAL HepG2 Assay for human X-box Binding Protein 1 (XBP1) (AID 2282972); settings: HepG2 XBP1 cis-element reporter, Attagene multiplex; actives raise or lower the signal
Chain of X-box-binding protein 1 (Homo sapiens) (P17861 whole entry, looked up): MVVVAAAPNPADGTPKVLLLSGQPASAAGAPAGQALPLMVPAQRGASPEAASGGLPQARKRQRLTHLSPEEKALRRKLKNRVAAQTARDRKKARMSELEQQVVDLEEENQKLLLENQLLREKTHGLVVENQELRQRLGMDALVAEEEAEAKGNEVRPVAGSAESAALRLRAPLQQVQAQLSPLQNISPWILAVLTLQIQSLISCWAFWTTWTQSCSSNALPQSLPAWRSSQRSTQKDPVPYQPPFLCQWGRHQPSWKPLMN
Method in brief: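 After a 24-hour chemical exposure of HepG2 cells carrying cis-regulated reporters, reporter mRNA levels are assessed. Quantification uses RT-PCR, 6-FAM labelling and capillary electrophoresis. Gain- or loss-of-signal is fitted against DMSO.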

[6] = ATG_M_19_TRANS: Attagene TRANS-FACTORIAL HepG2 Assay for M19 Transcription Factor (Internal Marker) (AID 2282974; active = hit-call score of the fitted dose curve at least 0.9, where 1 is the maximum); settings: HepG2 Attagene TRANS-FACTORIAL M19 internal marker reporter
Method in brief: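 Background-control readout: after 24 h chemical exposure of transfected HepG2 carrying GAL4-driven reporter units, RNA was reverse-transcribed, amplified, fluorescently labeled and sized by capillary electrophoresis; gain-of-signal fit against DMSO.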

[7] = ATG_GAL4_TRANS: Attagene TRANS-FACTORIAL HepG2 Assay for GAL4 (Internal Marker) (AID 2282976; active = hit-call score of the fitted dose curve at least 0.9, where 1 is the maximum); settings: HepG2 Attagene TRANS GAL4 internal marker reporter
Method in brief: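 Background-control readout: GAL4-UAS reporter transcript in transiently transfected HepG2 cells after 24 h compound exposure. Measured by RT-PCR, 6-FAM primer extension, HpaI digest and capillary electrophoresis; gain-of-signal fit versus DMSO.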

[8] = biological target: Steroid hormone receptor ERR1 (Homo sapiens) (UniProt P11474); assay: ATG_ERRa_TRANS: Attagene TRANS-FACTORIAL HepG2 Assay for human Estrogen-Related Receptor alpha (ERRa) (AID 2282971; active = hit-call score of the fitted dose curve at least 0.9, where 1 is the maximum); settings: HepG2 Attagene TRANS reporter, ERRa transactivation
Chain of Steroid hormone receptor ERR1 (Homo sapiens) (P11474 whole entry, looked up, the tested form may be a part): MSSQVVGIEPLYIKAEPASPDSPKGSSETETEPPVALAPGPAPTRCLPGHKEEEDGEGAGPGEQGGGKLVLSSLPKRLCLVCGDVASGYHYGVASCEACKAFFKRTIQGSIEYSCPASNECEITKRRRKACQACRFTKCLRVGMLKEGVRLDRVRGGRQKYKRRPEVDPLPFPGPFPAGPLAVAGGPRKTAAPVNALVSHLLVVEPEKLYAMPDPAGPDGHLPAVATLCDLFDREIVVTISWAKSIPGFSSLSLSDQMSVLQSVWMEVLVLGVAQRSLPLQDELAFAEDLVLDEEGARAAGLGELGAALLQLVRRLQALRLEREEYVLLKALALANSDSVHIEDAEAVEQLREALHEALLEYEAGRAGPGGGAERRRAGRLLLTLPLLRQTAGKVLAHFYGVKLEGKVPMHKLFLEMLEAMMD
Method in brief: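 HepG2 cells transiently transfected with GAL4-UAS reporter units and chimeric NR-Gal4 constructs; after 24 hour compound incubation, reporter mRNA quantified by RT-PCR, fluorescent labelling and capillary electrophoresis, gain of signal versus DMSO.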

[9] = biological target: Nuclear receptor subfamily 1 group I member 3 (Homo sapiens) (UniProt Q14994); assay: ATG_CAR_TRANS: Attagene TRANS-FACTORIAL HepG2 Assay for human Constitutive Androstane Receptor (CAR) (AID 2282969; active = hit-call score of the fitted dose curve at least 0.9, where 1 is the maximum;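 note: activators raise reporter mRNA above DMSO so AC50 marks induction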); settings: HepG2 Attagene TRANS-FACTORIAL CAR reporter
Chain of Nuclear receptor subfamily 1 group I member 3 (Homo sapiens) (Q14994 whole entry, looked up, the tested form may be a part): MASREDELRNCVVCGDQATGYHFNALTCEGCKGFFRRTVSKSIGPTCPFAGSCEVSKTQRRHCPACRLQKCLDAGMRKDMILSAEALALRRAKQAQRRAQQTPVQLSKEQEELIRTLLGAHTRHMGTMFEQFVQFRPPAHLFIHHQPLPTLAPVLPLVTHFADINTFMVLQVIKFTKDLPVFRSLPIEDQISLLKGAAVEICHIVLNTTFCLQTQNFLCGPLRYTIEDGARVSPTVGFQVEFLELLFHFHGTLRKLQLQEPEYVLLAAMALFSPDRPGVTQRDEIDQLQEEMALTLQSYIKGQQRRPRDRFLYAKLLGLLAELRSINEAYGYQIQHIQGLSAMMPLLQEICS
Method in brief: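 HepG2 cells transiently transfected with multiplexed GAL4-UAS reporter units expressing chimeric NR-Gal4 proteins; compound exposure 24 h. Reporter mRNA measured by RT-PCR, 6-FAM labelling, HpaI digestion and capillary electrophoresis; gain-of-signal fitted against DMSO baseline.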

[10] = ATG_VDRE_CIS: Attagene CIS-FACTORIAL HepG2 Assay for human Vitamin D Receptor Element (VDRE) (AID 2282968); settings: HepG2 VDRE cis-reporter transcription, actives raise or lower the signal
Method in brief: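 HepG2 cells transiently transfected with cis-element reporter units, dosed 24 h; reporter mRNA measured by RT-PCR, 6-FAM labeling, HpaI digestion and capillary electrophoresis. Activity fitted bidirectionally against DMSO baseline.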

Measured: AC50

Nc1ccc(N)c([N+](=O)[O-])c1
active: [4] 37.8 µM [middle of 5 runs]
not listed: [8] | [9] | [10]
inactive: all other assays above

CCCC(O)C(CC)CO (stereo unspecified)
inactive: [1] | [2] | [3] | [5]

N#CCCCC(C#N)CCC#N (stereo unspecified)
inactive: [1] | [2] | [3] | [8] | [7]

CC(=O)N(C)C
not listed: [4] | [9] | [10]
inactive: all other assays above

CC(C)=CCCC(C)=CC(=O)O
inactive: [1] | [2] | [3] | [5] | [7]

Cc1cc(O)c(C)c(C)c1O
active: [4] 21.2 µM
inactive: [1] | [2] | [3] | [8] | [5]

C=CC(=O)OCCCCCC
inactive: [1] | [2] | [3] | [5] | [6] | [7]

CC(C)(CO)CO
inactive: [1] | [2] | [3] | [8] | [5] | [6]

CCCCCCCC1CCCC1=O (stereo unspecified)
inactive: [1] | [2] | [3] | [4] | [5] | [7]

C#C[C@]1(O)CC[C@H]2[C@@H]3CCc4cc(O)ccc4[C@H]3CC[C@@]21C
inactive: [2] | [3] | [5] | [6] | [7]
active: [2] 152 µM and 78.2 µM | [3] 100 µM | [5] 59.6 µM [middle of 4 runs]

CC(C)(O)C(=O)c1ccc(OCCO)cc1
inactive: [1] | [2] | [3] | [5] | [7]

O=c1cc(-c2ccc(O)cc2)oc2cc(O)cc(O)c12
inactive: [1] | [2] | [3] | [9] | [6]

CC(C)N1C(=O)c2ccccc2C1=O
active: [4] 42.8 µM
inactive: [2] | [3] | [10] | [9] | [5]

CCC(=O)OC(C)(C)C1CC=C(C)CC1 (stereo unspecified)
active: [4] 78.3 µM
not listed: [8] | [9] | [10]
inactive: all other assays above

Nc1ccn([C@H]2CC[C@@H](CO)O2)c(=O)n1
inactive: [1] | [2] | [3] | [5]

Cc1cc(O)c2c(c1)C(=O)c1cc(O)cc(O)c1C2=O
active: [5] 9.89 µM
inactive: [1] | [2] | [3] | [9] | [8]

OC[C@H]1O[C@@H](O[C@H]2[C@H](O)[C@@H](O)[C@H](O)O[C@@H]2CO)[C@H](O)[C@@H](O)[C@H]1O
not listed: [8] | [9] | [10]
inactive: all other assays above

[Na+]
inactive: [1] | [2] | [3] | [6] | [7]

CCO[Si](CCC#N)(OCC)OCC
inactive: [1] | [2] | [3] | [4] | [5] | [7]

COc1cc(OC)c2ccc(=O)oc2c1
inactive: [1] | [2] | [3] | [5] | [7]

CC1(C)CC(N)CC(C)(CN)C1 (stereo unspecified)
inactive: [1] | [2] | [3] | [4] | [5]

CC/C(=C(\c1ccccc1)c1ccc(OCCN(C)C)cc1)c1ccccc1
inactive: [1] | [2] | [3] | [5] | [6] | [7]

CC(=O)OC(C)(C)C
inactive: [1] | [2] | [3] | [5] | [6] | [7]

CC1=C(C=O)C(C)(C)CCC1
inactive: [2] | [3] | [10] | [9] | [4]

O=C(O)C1=NN(c2ccc(S(=O)(=O)O)cc2)C(=O)C1
not listed: [8] | [9] | [10]
inactive: all other assays above

CC1=CCC(=C(C)C)CC1
active: [4] 33.3 µM
not listed: [8] | [9] | [10]
inactive: all other assays above

CC(CO)c1ccccc1 (stereo unspecified)
not listed: [8] | [9] | [10]
inactive: all other assays above

NC(N)=NC(N)=NCCc1ccccc1
inactive: [1] | [2] | [3] | [4] | [5] | [6]

C1CCCNCC1
inactive: [1] | [2] | [3] | [5] | [6] | [7]

C=C(C)C(=O)OCCOCCOC(=O)C(=C)C
inactive: [2] | [3] | [10] | [6] | [7]

CCCCCCCCCO
not listed: [1] | [9]
inactive: all other assays above

CCOC(=O)CCCCCCCCC(=O)OCC
not listed: [1] | [8] | [9]
inactive: all other assays above
